Tests used:
Assay in all cases: log2 ratio of Biotin-Ahx-Ub-VS probe labelling (fragment/DMSO); higher = less target engagement (more negative = stronger competition), active = hit call of the paper (q ≤ 0.05, log2 ratio ≤ -1)
Conditions in all cases: compound concentration: 200 uM; treatment time: 3 h
[1] = biological target: T1, ALG13 (UniProt Q9NP73)
T1 sequence (whole entry): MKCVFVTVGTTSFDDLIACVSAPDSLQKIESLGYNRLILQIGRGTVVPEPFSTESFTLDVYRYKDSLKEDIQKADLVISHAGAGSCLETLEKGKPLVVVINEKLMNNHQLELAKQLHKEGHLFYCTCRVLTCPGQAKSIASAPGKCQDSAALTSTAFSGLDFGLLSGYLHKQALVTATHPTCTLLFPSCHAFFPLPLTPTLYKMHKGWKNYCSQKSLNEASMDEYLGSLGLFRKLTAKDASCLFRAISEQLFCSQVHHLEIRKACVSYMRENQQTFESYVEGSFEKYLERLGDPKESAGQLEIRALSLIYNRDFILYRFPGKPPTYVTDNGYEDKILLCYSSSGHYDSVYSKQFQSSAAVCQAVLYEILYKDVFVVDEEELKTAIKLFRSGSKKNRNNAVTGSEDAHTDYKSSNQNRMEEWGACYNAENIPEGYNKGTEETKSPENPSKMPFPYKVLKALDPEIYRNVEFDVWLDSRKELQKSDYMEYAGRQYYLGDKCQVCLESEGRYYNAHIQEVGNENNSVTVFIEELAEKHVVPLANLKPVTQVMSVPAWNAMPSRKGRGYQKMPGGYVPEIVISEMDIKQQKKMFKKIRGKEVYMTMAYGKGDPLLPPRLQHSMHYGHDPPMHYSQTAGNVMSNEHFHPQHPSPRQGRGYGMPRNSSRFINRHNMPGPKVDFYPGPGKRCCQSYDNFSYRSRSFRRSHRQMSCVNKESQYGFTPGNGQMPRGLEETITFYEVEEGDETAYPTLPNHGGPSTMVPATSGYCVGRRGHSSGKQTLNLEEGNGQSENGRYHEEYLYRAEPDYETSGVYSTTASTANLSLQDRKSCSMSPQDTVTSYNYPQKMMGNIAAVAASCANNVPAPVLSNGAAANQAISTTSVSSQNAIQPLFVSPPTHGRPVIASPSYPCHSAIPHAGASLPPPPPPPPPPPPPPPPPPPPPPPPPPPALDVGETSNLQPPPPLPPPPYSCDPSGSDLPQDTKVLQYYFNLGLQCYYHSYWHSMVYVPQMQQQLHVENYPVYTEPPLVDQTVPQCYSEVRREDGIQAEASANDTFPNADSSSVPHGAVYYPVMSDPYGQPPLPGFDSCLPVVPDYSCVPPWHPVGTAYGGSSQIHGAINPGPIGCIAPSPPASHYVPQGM
Summary of the method: (§1)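 Using Biotin-Ahx-Ub-VS at 0.5 µM final for 1 h, DUBs were labelled in HEK293T lysate (495 µg per sample) that had first been treated in triplicate with fragment at 200 µM or vehicle for 3 h. NeutrAvidin enrichment, LysC and trypsin digestion and diaPASEF LC-MS/MS followed. Spectronaut label-free quantities were global-median-normalised. Values are average log2 fragment/vehicle ratios by unpaired t-test, using proteins with ≥2 unique peptides.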

[2] = biological target: ATXN3 (UniProt P54252)
Sequence of ATXN3 (P54252 whole entry): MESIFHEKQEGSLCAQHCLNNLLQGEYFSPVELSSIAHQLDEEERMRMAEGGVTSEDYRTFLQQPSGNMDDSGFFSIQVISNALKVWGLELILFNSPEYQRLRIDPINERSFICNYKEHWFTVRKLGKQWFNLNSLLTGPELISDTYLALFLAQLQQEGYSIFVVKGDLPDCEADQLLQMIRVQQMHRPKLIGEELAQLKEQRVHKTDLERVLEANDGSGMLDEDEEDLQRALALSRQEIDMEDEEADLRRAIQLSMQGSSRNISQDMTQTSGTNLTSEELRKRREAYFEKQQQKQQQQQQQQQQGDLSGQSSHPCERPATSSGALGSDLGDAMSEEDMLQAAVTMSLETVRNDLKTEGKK
Summary of the method: as §1

[3] = biological target: T2, BAP1 (UniProt Q92560)
T2 sequence (whole entry): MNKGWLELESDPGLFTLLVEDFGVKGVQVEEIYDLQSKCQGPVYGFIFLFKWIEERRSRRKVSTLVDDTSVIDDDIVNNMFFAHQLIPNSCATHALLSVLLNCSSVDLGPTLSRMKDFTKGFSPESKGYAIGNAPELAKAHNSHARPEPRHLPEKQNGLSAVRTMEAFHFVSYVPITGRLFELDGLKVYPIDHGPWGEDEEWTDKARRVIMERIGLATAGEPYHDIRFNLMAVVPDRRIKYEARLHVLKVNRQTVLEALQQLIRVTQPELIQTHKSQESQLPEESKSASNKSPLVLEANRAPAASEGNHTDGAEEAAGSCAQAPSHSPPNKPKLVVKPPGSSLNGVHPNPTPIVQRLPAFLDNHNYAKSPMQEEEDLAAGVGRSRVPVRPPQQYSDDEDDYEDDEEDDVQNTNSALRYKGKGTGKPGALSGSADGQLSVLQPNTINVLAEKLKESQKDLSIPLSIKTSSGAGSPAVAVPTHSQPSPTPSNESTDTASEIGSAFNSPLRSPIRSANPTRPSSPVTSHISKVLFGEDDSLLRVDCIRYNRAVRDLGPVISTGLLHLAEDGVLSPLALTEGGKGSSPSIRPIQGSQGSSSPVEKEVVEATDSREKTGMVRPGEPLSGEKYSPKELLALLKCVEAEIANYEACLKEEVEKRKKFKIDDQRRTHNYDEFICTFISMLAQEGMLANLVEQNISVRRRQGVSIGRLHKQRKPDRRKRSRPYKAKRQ
Summary of the method: as §1

[4] = biological target: EIF3F (UniProt O00303)
Sequence of EIF3F (O00303 whole entry): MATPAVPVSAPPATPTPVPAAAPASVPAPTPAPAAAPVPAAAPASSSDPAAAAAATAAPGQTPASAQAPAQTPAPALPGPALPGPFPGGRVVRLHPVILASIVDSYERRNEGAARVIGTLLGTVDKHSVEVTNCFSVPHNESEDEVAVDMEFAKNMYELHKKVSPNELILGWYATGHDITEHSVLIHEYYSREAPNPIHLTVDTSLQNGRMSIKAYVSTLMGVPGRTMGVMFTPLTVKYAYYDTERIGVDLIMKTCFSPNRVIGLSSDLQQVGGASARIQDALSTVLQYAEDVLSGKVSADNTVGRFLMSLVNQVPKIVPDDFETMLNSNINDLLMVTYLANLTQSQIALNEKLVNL
Summary of the method: as §1

[5] = biological target: EIF3H (UniProt O15372)
Sequence of EIF3H (O15372 whole entry): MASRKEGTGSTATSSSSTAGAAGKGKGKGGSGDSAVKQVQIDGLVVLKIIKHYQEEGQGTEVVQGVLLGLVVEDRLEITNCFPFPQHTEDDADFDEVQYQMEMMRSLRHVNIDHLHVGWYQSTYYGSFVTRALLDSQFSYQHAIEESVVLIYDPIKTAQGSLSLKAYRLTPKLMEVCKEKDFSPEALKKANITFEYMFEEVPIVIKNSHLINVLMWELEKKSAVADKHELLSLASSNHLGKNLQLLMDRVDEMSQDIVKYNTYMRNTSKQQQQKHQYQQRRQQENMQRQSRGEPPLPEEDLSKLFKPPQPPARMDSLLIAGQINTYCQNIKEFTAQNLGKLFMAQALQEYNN
Summary of the method: as §1

[6] = biological target: T3, FAM105A (UniProt Q9NUU6)
T3 sequence (whole entry): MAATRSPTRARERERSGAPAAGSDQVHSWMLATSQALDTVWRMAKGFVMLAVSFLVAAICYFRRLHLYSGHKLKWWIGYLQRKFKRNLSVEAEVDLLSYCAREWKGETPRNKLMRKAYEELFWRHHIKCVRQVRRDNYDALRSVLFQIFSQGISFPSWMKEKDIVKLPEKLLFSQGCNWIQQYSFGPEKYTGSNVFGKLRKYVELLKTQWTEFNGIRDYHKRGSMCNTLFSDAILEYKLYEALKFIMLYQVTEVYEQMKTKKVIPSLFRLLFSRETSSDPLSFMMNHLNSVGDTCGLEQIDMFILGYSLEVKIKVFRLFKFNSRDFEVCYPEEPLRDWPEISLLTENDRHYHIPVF
Summary of the method: as §1

[7] = biological target: OTUB1 (UniProt Q96FW1)
Sequence of OTUB1 (Q96FW1 whole entry): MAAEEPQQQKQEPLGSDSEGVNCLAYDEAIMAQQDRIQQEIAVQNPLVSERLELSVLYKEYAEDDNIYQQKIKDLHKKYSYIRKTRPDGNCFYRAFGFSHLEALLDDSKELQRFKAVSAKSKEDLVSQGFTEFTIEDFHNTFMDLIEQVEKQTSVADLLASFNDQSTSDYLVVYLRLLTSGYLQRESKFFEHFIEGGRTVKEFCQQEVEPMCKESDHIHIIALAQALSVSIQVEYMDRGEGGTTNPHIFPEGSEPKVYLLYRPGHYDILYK
Summary of the method: as §1

[8] = biological target: T4, OTUD4 (UniProt Q01804)
T4 sequence (whole entry): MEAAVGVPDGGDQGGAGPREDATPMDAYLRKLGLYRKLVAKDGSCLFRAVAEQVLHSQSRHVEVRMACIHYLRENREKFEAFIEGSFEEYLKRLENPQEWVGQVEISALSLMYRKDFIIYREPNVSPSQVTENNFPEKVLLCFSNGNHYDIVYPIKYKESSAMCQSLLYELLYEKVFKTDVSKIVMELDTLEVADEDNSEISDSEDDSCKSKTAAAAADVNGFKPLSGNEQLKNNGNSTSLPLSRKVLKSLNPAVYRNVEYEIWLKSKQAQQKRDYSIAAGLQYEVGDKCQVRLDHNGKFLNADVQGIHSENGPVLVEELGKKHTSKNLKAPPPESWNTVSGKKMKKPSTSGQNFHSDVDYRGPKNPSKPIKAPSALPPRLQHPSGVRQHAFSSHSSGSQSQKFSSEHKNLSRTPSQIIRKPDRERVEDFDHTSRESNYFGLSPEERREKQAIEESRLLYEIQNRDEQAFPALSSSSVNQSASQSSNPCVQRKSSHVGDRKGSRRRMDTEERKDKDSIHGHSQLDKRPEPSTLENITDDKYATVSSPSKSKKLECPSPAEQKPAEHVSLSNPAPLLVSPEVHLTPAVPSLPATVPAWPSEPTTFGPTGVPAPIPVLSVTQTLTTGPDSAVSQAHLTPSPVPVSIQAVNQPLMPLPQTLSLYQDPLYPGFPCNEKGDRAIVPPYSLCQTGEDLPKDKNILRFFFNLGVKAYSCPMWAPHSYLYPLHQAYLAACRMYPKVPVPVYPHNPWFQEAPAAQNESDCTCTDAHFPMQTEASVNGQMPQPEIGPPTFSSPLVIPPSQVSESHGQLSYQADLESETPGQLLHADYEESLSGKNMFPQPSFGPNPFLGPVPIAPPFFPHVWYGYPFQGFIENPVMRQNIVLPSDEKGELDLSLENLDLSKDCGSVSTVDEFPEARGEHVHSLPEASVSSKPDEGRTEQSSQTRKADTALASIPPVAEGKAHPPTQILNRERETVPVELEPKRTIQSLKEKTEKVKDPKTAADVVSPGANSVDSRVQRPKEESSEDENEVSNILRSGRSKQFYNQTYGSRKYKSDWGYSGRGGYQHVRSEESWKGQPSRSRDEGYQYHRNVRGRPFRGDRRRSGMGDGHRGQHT
Summary of the method: as §1

[9] = biological target: T5, OTUD5 (UniProt Q96G74)
T5 sequence (whole entry): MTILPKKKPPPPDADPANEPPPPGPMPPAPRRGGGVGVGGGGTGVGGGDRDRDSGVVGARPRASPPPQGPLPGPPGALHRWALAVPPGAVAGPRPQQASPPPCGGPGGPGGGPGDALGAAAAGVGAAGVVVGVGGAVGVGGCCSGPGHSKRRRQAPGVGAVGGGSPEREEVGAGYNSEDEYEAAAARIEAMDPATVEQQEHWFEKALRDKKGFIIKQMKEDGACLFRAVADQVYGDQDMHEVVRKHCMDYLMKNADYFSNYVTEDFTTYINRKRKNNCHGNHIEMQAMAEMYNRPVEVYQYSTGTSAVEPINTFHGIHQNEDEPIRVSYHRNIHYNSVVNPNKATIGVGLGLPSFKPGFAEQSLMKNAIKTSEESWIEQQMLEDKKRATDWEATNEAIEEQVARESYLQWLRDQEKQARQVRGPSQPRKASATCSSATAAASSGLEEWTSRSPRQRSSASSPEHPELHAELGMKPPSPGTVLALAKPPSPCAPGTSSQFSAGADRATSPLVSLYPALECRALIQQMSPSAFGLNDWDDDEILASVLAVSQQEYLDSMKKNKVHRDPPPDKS
Summary of the method: as §1

Measured: log2 ratio of Biotin-Ahx-Ub-VS probe labelling

O=C(CCl)N1c2ccccc2NC(=O)C12CCCC2
inactive: [1] -0.0909 | [2] -0.311 | [3] -0.609 | [4] -0.0311 | [5] 0.277 | [6] 0.141 | [7] -0.478 | [8] -0.196 | [9] -0.711
